One may read the inhibition as the change of the read-out against control, counted positive when it falls.

This passage reports growth inhibition, inhibition and outcome results from PubChem BioAssay.

A number with no mark means an inactive call. For some of these results: Results with a measured potency or affinity are listed apart. Calls of active or inactive are those of the source. Unless noted, the rule behind the calls is not given here.

Test [1] in a line: antimalarial activity against Dd2 strain (AID 2302;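 active = growth inhibition above 50% at the single 2 µM test dose, taken to imply half-maximal potency below 2 µM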;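 note: 0% = DMSO untreated growth and 100% = chloroquine plus artemisinin killed control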). The following applies: P. falciparum Dd2 in RBCs, LDH growth readout, 72 h; at 2 µM; active compounds read high.
Test [2] can be described thus: HepG2 cytotoxicity, primary screen, cytotoxicity control for P. falciparum antimalarial project, cell-based, ATP luminescence (AID 2303;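 active = inhibition above 50%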;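 note: 0% = DMSO wells and 100% = digitonin-killed cells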). The following applies: HepG2 viability, 24-48 h, at 10 µM, active compounds read high.
Test [3] concerns the target L-lactate dehydrogenase (Plasmodium falciparum (isolate CDC / Honduras)) (UniProt Q27743). As to the kind of experiment: PfLDH activity inhibition – cell lysate, 3D7 strain, counter-screen for P. falciparum growth inhibition project (AID 2304).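 Note: 0% = vehicle and 100% = reference inhibitor.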 The following applies: P. falciparum 3D7 crude extract, LDH APAD/NBT absorbance; at 2 µM; active compounds read high. On the technique in general: Counterscreens check selectivity or assay interference.

Test [4] in a line: inhibition of 3D7 malaria parasite growth – strain 3D7 (AID 2306).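 Note: 0% = DMSO wells and 100% = chloroquine plus artemisinin control wells.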 Conditions: P. falciparum 3D7 erythrocytic growth, LDH absorbance, 72 h; at 2 µM; active compounds read high.
The target of test [5] is Calcium-dependent protein kinase 1 (Plasmodium falciparum (isolate 3D7)) (UniProt P62344). Put plainly: PfCDPK1 kinase inhibitors, biochemical, TCAMS library (AID 1159585; cut-off not given, nearly all actives have IC50 up to about 0.98 µM;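 note: inhibitors leave more ATP so luminescence rises with inhibition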). Conditions: recombinant PfCDPK1, Kinase-Glo ATP depletion luminescence. (In general: In Kinase-Glo more light means more ATP remaining.)
Calcium-dependent protein kinase 1 (Plasmodium falciparum (isolate 3D7)), sequence (P62344 whole entry, looked up): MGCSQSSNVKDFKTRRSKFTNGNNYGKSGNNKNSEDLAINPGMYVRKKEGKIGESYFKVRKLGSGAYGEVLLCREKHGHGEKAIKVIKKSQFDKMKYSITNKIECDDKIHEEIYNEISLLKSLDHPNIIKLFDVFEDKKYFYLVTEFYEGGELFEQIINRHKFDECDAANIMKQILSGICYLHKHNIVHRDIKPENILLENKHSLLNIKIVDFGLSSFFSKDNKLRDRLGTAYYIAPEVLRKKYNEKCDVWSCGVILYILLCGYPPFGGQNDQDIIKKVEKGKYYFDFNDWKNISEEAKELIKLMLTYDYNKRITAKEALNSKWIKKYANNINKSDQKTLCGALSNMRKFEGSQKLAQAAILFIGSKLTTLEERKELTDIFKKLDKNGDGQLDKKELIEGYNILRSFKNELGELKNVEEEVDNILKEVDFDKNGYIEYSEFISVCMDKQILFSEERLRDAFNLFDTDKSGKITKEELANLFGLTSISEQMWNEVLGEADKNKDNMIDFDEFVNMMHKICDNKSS
Test [6] deals with Plasmodium falciparum protein kinase 6 (PK6, PF3D7_1337100) (UniProt Q8IDW1). As to the kind of experiment: PfPK6 kinase inhibitors, biochemical, TCAMS library (AID 1159586). Conditions: recombinant PfPK6, Kinase-Glo ATP depletion luminescence.
Plasmodium falciparum protein kinase 6 (PK6, PF3D7_1337100), sequence (Q8IDW1 1-305): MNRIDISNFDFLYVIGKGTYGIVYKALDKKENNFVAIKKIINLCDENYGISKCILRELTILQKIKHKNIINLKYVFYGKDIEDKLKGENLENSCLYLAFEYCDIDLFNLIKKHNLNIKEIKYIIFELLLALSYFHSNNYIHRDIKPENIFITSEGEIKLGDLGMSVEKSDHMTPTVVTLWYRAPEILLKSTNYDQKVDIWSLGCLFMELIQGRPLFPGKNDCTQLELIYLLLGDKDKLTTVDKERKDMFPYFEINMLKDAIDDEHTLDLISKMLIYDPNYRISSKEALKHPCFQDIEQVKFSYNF
Test [7] deals with Protein kinase 7 (PK7), Plasmodium falciparum 3D7 (PF3D7_0213400) (UniProt Q7YTF7). As to the kind of experiment: inhibition of Plasmodium PK7 catalytic activity – biochemical, TCAMS antimalarial set, Kinase-Glo luminescence (AID 1159587). The following applies: recombinant PfPK7, Kinase-Glo ATP depletion luminescence.
Protein kinase 7 (PK7), Plasmodium falciparum 3D7 (PF3D7_0213400), sequence (Q7YTF7 1-343): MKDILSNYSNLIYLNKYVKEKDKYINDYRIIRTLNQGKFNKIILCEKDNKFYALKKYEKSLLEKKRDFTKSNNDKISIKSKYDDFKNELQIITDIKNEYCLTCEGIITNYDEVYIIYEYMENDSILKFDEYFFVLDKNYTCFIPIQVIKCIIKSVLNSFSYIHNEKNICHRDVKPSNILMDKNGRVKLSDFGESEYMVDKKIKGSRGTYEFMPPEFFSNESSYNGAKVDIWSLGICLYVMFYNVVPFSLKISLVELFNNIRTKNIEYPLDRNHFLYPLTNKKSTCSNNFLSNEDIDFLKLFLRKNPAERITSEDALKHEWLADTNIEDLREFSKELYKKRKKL
The target of test [8] is Calcium-dependent protein kinase 4 (Plasmodium falciparum (isolate 3D7)) (UniProt Q8IBS5). As to the kind of experiment: PfCDPK4 kinase inhibitors, biochemical, TCAMS library (AID 1159588; cut-off not given, nearly all actives have IC50 up to about 0.91 µM). The following applies: recombinant PfCDPK4, Kinase-Glo ATP depletion luminescence.
Calcium-dependent protein kinase 4 (Plasmodium falciparum (isolate 3D7)), sequence (Q8IBS5 whole entry, looked up): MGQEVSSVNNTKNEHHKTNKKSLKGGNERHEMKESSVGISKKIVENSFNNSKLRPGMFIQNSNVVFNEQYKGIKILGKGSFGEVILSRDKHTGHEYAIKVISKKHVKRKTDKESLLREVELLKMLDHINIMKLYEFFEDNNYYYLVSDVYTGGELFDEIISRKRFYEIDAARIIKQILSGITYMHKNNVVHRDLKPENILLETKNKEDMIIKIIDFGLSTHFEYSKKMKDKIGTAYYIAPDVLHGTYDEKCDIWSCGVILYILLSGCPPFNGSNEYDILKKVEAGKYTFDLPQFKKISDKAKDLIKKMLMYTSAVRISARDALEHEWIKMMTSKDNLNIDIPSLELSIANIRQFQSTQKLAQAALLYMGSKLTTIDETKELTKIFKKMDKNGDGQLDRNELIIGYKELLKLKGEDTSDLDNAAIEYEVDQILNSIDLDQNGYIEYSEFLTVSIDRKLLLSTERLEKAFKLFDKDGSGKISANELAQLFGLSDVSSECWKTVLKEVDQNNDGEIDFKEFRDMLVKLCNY

L-lactate dehydrogenase (Plasmodium falciparum (isolate CDC / Honduras)), sequence (Q27743 whole entry, looked up): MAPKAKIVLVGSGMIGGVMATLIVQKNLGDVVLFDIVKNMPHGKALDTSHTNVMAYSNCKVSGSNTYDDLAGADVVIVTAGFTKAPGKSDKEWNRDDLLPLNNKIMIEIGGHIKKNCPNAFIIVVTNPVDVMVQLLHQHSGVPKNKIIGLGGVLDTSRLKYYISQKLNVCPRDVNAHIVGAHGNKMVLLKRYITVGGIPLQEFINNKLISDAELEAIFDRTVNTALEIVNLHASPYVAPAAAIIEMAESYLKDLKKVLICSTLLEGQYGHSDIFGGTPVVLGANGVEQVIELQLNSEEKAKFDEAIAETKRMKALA

Take `Cc1cc(OCCCN2CCC(NS(=O)(=O)c3ccc(Cl)c(Cl)c3)CC2)c2ccccc2n1`: the growth inhibition in test [1] was 35%; in test [4] it was 96% (active). Moreover, the inhibition is 11% in test [2] and 1% in test [3]. The result in test [5], in test [6], in test [7] and in test [8] was inactive.

On to `COc1ccc2nccc([C@@H](O)CN3CCC(NCc4[nH]c5ccccc5c4F)CC3)c2c1`, for which the values for the growth inhibition in test [1] and in test [4] were 61% (active) and 102% (active), respectively. Besides, the inhibition is 19% in test [2] and 3% in test [3]. Also, the outcome in test [5], in test [6], in test [7] and in test [8] was inactive.

Turning to `CS(=O)(=O)CCNCc1ccc(-c2cc3c(Nc4ccc(OCc5cccc(F)c5)c(Cl)c4)ncnc3s2)[nH]1`, the growth inhibition in test [1] is 95% (active); in test [4], 99% (active). Further, the inhibition is 5% in test [2] and 2% in test [3]. The outcome in test [5], in test [6], in test [7] and in test [8] was inactive.

As for `COc1ccc(-c2nc3c(N)nc(N)nc3nc2C(C)C)cc1`, the results for the growth inhibition in test [1] and in test [4] were -4% and 96% (active), respectively. Besides, the inhibition in test [2] is 71% (active); in test [3], 6%. The result in test [5], in test [6], in test [7] and in test [8] was inactive.

In the case of `CC(=O)Nc1ccc2[nH]cc(C3CCN(CCC4CCN(C(=O)/C=C/c5ccc(Cl)c(Cl)c5)CC4)CC3)c2c1`, the growth inhibition in test [1] is 7%; in test [4], 95% (active). Further, the inhibition in test [2] is 13%; in test [3], 4%. The result in test [5], in test [6], in test [7] and in test [8] was inactive.

On to `O=C(/C=C/c1ccc(Cl)c(Cl)c1)NCCCCCN1CCCC(CNS(=O)(=O)c2ccc(F)cc2)C1` (stereo not given), for which the growth inhibition is 7% in test [1] and 91% (active) in test [4]. Moreover, the inhibition was 56% (active) in test [2] and 1% in test [3]. For the same molecule, the outcome in test [5], in test [6], in test [7] and in test [8] was inactive.

For the molecule `CC(=O)c1cccc(NC(=O)NC2CCN(CCCCCNC(=O)/C=C/c3ccc(Cl)c(Cl)c3)CC2)c1`, the growth inhibition in test [1] was 1%; in test [4], 94% (active). Besides, the inhibition in test [2] was 7%; in test [3], 1%. Besides, the result in test [5], in test [6], in test [7] and in test [8] was inactive.

As for `O=C1OC(c2cc3ccccc3n2S(=O)(=O)c2ccccc2)(c2cc3ccccc3n2S(=O)(=O)c2ccccc2)c2ccccc21`, the growth inhibition in test [1] was 78% (active); in test [4], 95% (active). The inhibition was 1% in test [2] and -1% in test [3]. Further, the outcome in test [5], in test [6], in test [7] and in test [8] was inactive.

On to `Cc1[nH]c(C)c(-c2ccc(OCCCc3ccccn3)cc2)c(=O)c1Br`, for which the growth inhibition in test [1] is 97% (active); in test [4], 98% (active). The results for the inhibition in test [2] and in test [3] were -8% and 5%, respectively. The result in test [5], in test [6], in test [7] and in test [8] was inactive.

`C=CCN(c1ccc(OC)cc1)S(=O)(=O)c1ccc(Cl)c(C(=O)Nc2cccc(C#N)c2)c1`: the figures for the growth inhibition in test [1] and in test [4] were 73% (active) and 96% (active), respectively. Moreover, the inhibition in test [2] and in test [3] was 6% in each case. Besides, the result in test [5], in test [6], in test [7] and in test [8] was inactive.

For the molecule `O=C(Cn1c(CCc2cccc(F)c2F)nc(=O)c2ccccc21)N(CCCN1CCCC1)Cc1ccc(-c2ccc(C(F)(F)F)cc2)cc1`, the growth inhibition was 80% (active) in test [1] and 101% (active) in test [4]. The inhibition in test [2] was 54% (active); in test [3], 4%. The outcome in test [5], in test [6], in test [7] and in test [8] was inactive.

With `CNCCCn1c(N(C)C)nc2cc(-n3cnc4cc(-c5ccc(Cl)cc5)sc4c3=O)ccc21`, the growth inhibition is 27% in test [1] and 86% (active) in test [4]. Further, the inhibition in test [2] is 39%; in test [3] it was 1%. Also, the outcome in test [5], in test [6], in test [7] and in test [8] was inactive.

As for `Cc1cccnc1CNc1nccc2c(C)c(C)[nH]c12`, the growth inhibition in test [1] was 28%; in test [4], 100% (active). For the same molecule, the inhibition was 27% in test [2] and 0% in test [3]. In addition, the outcome in test [5], in test [6], in test [7] and in test [8] was inactive.

`FC(F)(F)c1ccc2nccc(NN=Cc3cccc(Cl)c3)c2c1`: the growth inhibition in test [1] is 2%; in test [4], 97% (active). The inhibition in test [2] was -3%; in test [3], -8%. For the same molecule, the result in test [5], in test [6], in test [7] and in test [8] was inactive.

With `N=c1n(CCN2CCCCC2)c2ccccc2n1CC(O)c1ccc(Cl)c(Cl)c1` (stereo not given), the growth inhibition in test [1] and in test [4] was 97% (active) throughout. In addition, the inhibition is 50% (active) in test [2] and -2% in test [3]. Further, the outcome in test [5], in test [6], in test [7] and in test [8] was inactive.

In the case of `CC(=O)Nc1ccc(CN(Cc2cccc(OC(C)(C)C)c2)Cc2ccc3c(c2)OCCO3)cc1`, the growth inhibition in test [1] is 96% (active); in test [4], 95% (active). The inhibition is -10% in test [2] and 8% in test [3]. In addition, the outcome in test [5], in test [6], in test [7] and in test [8] was inactive.

On to `O=C(NCCCCCN1CCC(c2c[nH]c3ccccc23)C1)Nc1ccc(Cl)c(Cl)c1` (stereo not given), for which the growth inhibition is 19% in test [1] and 95% (active) in test [4]. The inhibition was 28% in test [2] and 1% in test [3]. Besides, the result in test [5], in test [6], in test [7] and in test [8] was inactive.

As for `CCOC(=O)c1[nH]c(-c2cc(Cl)nc(Cl)c2)nc1NC(=S)NCc1ccc(NS(C)(=O)=O)cc1`, the growth inhibition was 98% (active) in test [1] and 100% (active) in test [4]. The inhibition in test [2] and in test [3] was -1% in each case. Also, the result in test [5], in test [6], in test [7] and in test [8] was inactive.

For the molecule `CCn1c(-c2nonc2N)nc2c(-c3cccc(NC(=O)Nc4cccc(OC)c4)c3)ncc(OCCCN)c21`, the growth inhibition in test [1] is 69% (active); in test [4], 92% (active). In addition, the values for the inhibition in test [2] and in test [3] were 1% and 4%, respectively. The result in test [5], in test [6], in test [7] and in test [8] was inactive.

Consider `COc1ccc2ncc(F)c(CCN3CC[C@H](NC(=O)c4ccc5c(n4)NC(=O)CS5)[C@H](O)C3)c2n1`, for which the growth inhibition in test [1] and in test [4] was 88% (active) throughout. Also, the values for the inhibition in test [2] and in test [3] were 20% and 0%, respectively. Moreover, the result in test [5], in test [6], in test [7] and in test [8] was inactive.
